In the supplement of paper PMC9262897, “Low-cost anti-mycobacterial drug discovery using engineered E. coli” (Nature Communications, 2022) one finds growth data, which are given here for seven compounds.

Experiment in all cases: growth (OD600 after 10 h); higher = more growth (less inhibition)
Experiment [1] deals with E. coli TESEC Alr+ wild-type control. The conditions noted are these: compound 0.1 mM; raw OD600 reference: median of DMSO wells 0.241, cell-free background 0.041. Here is the method:
(§1)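 TESEC Mtb Alr E. coli, or the Alr+ wild-type control, in 384-well plates with Prestwick library compounds at 0.1 mM and 1% DMSO, across arabinose induction levels of 1E3 to 1E7 nM. Growth is read as OD600 after 10 h at 37 °C in triplicate biological replicates.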

In experiment [2] the test system is E. coli TESEC Mtb Alr. The note with it: compound 0.1 mM. Here is the method:
as §1

In experiment [3] the test system is E. coli TESEC Mtb Asd. The note with it: compound 0.1 mM. Here is the method:
(§2)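 TESEC E. coli strains in which the native enzyme is deleted and replaced by arabinose-inducible Mtb Asd, DapB, CysH or TrpD, each grown in its selective medium. Strains were screened against the Prestwick library at 0.1 mM and 1% DMSO in 384-well format at low and high arabinose induction. Growth is read as OD600 after 10 h in triplicate.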

Experiment [4] has as its system E. coli TESEC Mtb DapB. The conditions noted are these: compound 0.1 mM. Here is the method:
as §2

Experiment [5] concerns E. coli TESEC Alr+ wild-type control. The note with it: compound 0.1 mM; raw OD600 reference: median of DMSO wells 0.49, cell-free background 0.052. Here is the method: (§3)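 TESEC Mtb Alr E. coli (ΔaraC ΔtolC ΔentC Δalr ΔdadX, arabinose-inducible Mtb Alr) or the Alr+ wild-type control strain, grown in defined M9-fructose medium without D-alanine in 96-well plates with Prestwick library compounds at 0.1 mM and 1% DMSO. Low Alr induction is 0.1 µM arabinose and high induction is 10 mM arabinose.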

The subject of experiment [6] is E. coli TESEC Mtb Alr. The conditions noted are these: compound 0.1 mM. Here is the method:
as §3
The source holds these as a separate data set.

[7] abbreviates: arabinose 1000 nM, raw OD600 reference: median of DMSO wells 0.294, cell-free background 0.041.
Setting [8] is: arabinose 10000 nM, raw OD600 reference: median of DMSO wells 0.264, cell-free background 0.041.
Setting [9] is: arabinose 100000 nM, raw OD600 reference: median of DMSO wells 0.201, cell-free background 0.041.
[10] abbreviates: arabinose 1000000 nM, raw OD600 reference: median of DMSO wells 0.193, cell-free background 0.041.
Setting [11] is: arabinose 10000000 nM, raw OD600 reference: median of DMSO wells 0.146, cell-free background 0.041.
Where [12] appears, read: arabinose induction (level): High, raw OD600 reference: median of DMSO wells 0.331, cell-free background 0.041.
The mark [13] stands for this setting: arabinose induction (level): Low, raw OD600 reference: median of DMSO wells 0.417, cell-free background 0.041.
[14] abbreviates: arabinose induction (level): High, raw OD600 reference: median of DMSO wells […], cell-free background 0.041.
The mark [15] stands for this setting: arabinose induction (level): Low, raw OD600 reference: median of DMSO wells 0.227, cell-free background 0.041.
Where [16] appears, read: arabinose 100 nM, raw OD600 reference: median of DMSO wells 0.413, cell-free background 0.052.
The mark [17] stands for this setting: arabinose 10000000 nM, raw OD600 reference: median of DMSO wells […], cell-free background 0.052.

Molecules are shown by their SMILES. Where a name gives a salt, the structure may show the parent alone. ± gives the standard deviation of the averaged measurements.

On to `CCN1CCN(C(=O)N[C@@H](C(=O)N[C@@H]2C(=O)N3C(C(=O)O)=C(CSc4nnnn4C)CS[C@H]23)c2ccc(O)cc2)C(=O)C1=O` [Cefoperazone dihydrate], for which the growth in experiment [1] turned out to be 0.2999 ± 0.0024; in experiment [2] (setting [7]), 0.321 ± 0.0082; in experiment [2] (setting [8]) it was 0.221 ± 0.0032; in experiment [2] (setting [9]), 0.3 ± 0.0043; in experiment [2] (setting [10]), 0.182 ± 0.0037; in experiment [2] (setting [11]) it was 0.1843 ± 0.0004. Further, the growth was determined as 0.413 ± 0.016 in experiment [3] (setting [12]); 0.417 ± 0.087 in experiment [3] (setting [13]); 0.201 ± 0.0085 in experiment [4] (setting [14]); 0.239 ± 0.042 in experiment [4] (setting [15]); 0.512 ± 0.039 in experiment [5]; 0.221 ± 0.078 in experiment [6] (setting [16]). This compound also showed a growth in experiment [6] (setting [17]) of 0.341 ± 0.025.
With `N/C(=N\C(=O)c1nc(Cl)c(N)nc1N)NCc1ccccc1` [Benzamil hydrochloride], the growth worked out at 0.14 ± 0.0042 in experiment [1]; 0.196 ± 0.0093 in experiment [2] (setting [7]); 0.256 ± 0.0065 in experiment [2] (setting [8]); 0.15 ± 0.0096 in experiment [2] (setting [9]); 0.111 ± 0.0026 in experiment [2] (setting [10]); 0.161 ± 0.0069 in experiment [2] (setting [11]). Further, the growth in experiment [3] (setting [12]) is 0.163 ± 0.006; in experiment [3] (setting [13]), 0.199 ± 0.0084; in experiment [4] (setting [14]) it was 0.213 ± 0.023; in experiment [4] (setting [15]) it was 0.232 ± 0.013; in experiment [5], 0.502 ± 0.034; in experiment [6] (setting [16]), 0.41 ± 0.0064. This compound showed a growth in experiment [6] (setting [17]) of 0.299 ± 0.0065.
With `C#C[C@]1(O)CC[C@H]2[C@@H]3[C@H](C)CC4=C(CCC(=O)C4)[C@H]3CC[C@@]21C` [Tibolone], the growth turned out to be 0.141 ± 0.0097 in experiment [1]; 0.162 ± 0.017 in experiment [2] (setting [7]); 0.155 ± 0.031 in experiment [2] (setting [8]); 0.15 ± 0.021 in experiment [2] (setting [9]); 0.0695 ± 0.00095 in experiment [2] (setting [10]); 0.148 ± 0.0066 in experiment [2] (setting [11]). Besides, the growth in experiment [3] (setting [12]) was found to be 0.167 ± 0.036; in experiment [3] (setting [13]), 0.316 ± 0.047; in experiment [4] (setting [14]), 0.17 ± 0.0045; in experiment [4] (setting [15]), 0.172 ± 0.0081; in experiment [5], 0.393 ± 0.015; in experiment [6] (setting [16]), 0.362 ± 0.046. Further, the growth in experiment [6] (setting [17]) turned out to be 0.137 ± 0.003.
As for `Cc1c(O)cccc1C(=O)N[C@@H](CSc1ccccc1)[C@H](O)CN1C[C@H]2CCCC[C@H]2C[C@H]1C(=O)NC(C)(C)C` [Nelfinavir mesylate], the growth in experiment [1] worked out at 0.279 ± 0.06; in experiment [2] (setting [7]) it was 0.329 ± 0.0095; in experiment [2] (setting [8]), 0.284 ± 0.031; in experiment [2] (setting [9]), 0.323 ± 0.062; in experiment [2] (setting [10]) it was 0.148 ± 0.0082; in experiment [2] (setting [11]), 0.276 ± 0.041. For the same compound, the growth in experiment [3] (setting [12]) came to 0.215 ± 0.019; in experiment [3] (setting [13]), 0.275 ± 0.015; in experiment [4] (setting [14]), 0.197 ± 0.077; in experiment [4] (setting [15]) it was 0.23 ± 0.086; in experiment [5], 0.509 ± 0.09.
Regarding `Cc1ccccc1OCC(O)CO` (centres undefined) [Mephenesin], the growth in experiment [1] was determined as 0.258 ± 0.0026; in experiment [2] (setting [7]), 0.286 ± 0.0091; in experiment [2] (setting [8]), 0.261 ± 0.016; in experiment [2] (setting [9]), 0.209 ± 0.016; in experiment [2] (setting [10]) it was 0.184 ± 0.0048; in experiment [2] (setting [11]) it was 0.14 ± 0.0045. Also, the growth stood at 0.416 ± 0.023 in experiment [3] (setting [12]); 0.45 ± 0.025 in experiment [3] (setting [13]); 0.197 ± 0.0078 in experiment [4] (setting [14]); 0.239 ± 0.02 in experiment [4] (setting [15]); 0.494 ± 0.1 in experiment [5]; 0.413 ± 0.0097 in experiment [6] (setting [16]). Also, in experiment [6] (setting [17]), the growth amounted to 0.373 ± 0.0043.
For `O=C(O)COCCN1CCN(C(c2ccccc2)c2ccc(Cl)cc2)CC1` (centres undefined) [Cetirizine dihydrochloride], the growth amounted to 0.21 ± 0.0098 in experiment [1]; 0.275 ± 0.0074 in experiment [2] (setting [7]); 0.25 ± 0.006 in experiment [2] (setting [8]); 0.218 ± 0.017 in experiment [2] (setting [9]); 0.183 ± 0.0077 in experiment [2] (setting [10]); 0.14 ± 0.0034 in experiment [2] (setting [11]). For the same compound, the growth in experiment [3] (setting [12]) was 0.223 ± 0.017; in experiment [3] (setting [13]), 0.273 ± 0.045; in experiment [4] (setting [14]) it was 0.168 ± 0.013; in experiment [4] (setting [15]) it was 0.199 ± 0.019; in experiment [5], 0.655 ± 0.047; in experiment [6] (setting [16]), 0.41 ± 0.014. In addition, in experiment [6] (setting [17]), the growth worked out at 0.349 ± 0.022.
As for `CC1c2cccc(O)c2C(O)=C2C(=O)C3(O)C(O)=C(C(N)=O)C(=O)C(N(C)C)C3C(O)C21` (centres undefined) [Doxycycline hydrochloride], the growth is 0.0447 ± 0.00093 in experiment [1]; 0.0433 ± 0.002 in experiment [2] (setting [7]); 0.0456 ± 0.001 in experiment [2] (setting [8]); 0.04713 ± 0.00031 in experiment [2] (setting [9]); 0.0487 ± 0.0075 in experiment [2] (setting [10]); 0.0461 ± 0.0007 in experiment [2] (setting [11]). Further, the growth was determined as 0.0572 ± 0.0053 in experiment [3] (setting [12]); 0.0534 ± 0.0016 in experiment [3] (setting [13]); 0.0563 ± 0.00081 in experiment [4] (setting [14]); 0.0531 ± 0.0036 in experiment [4] (setting [15]); 0.0579 ± 0.0011 in experiment [5]; 0.0647 ± 0.0031 in experiment [6] (setting [16]). The compound also yielded a growth in experiment [6] (setting [17]) of 0.0602 ± 0.0014.
